# Screening results as filed in PubChem.
# G9a block – inhibitors of human histone lysine methyltransferase G9a; G9a H3K9 monomethylation, AlphaScreen, 2 h; Potency, µM (highest dose often 102 µM), inactives show at the highest dose activity, negative = inhibition, most hits filed as inhibitors; actives 8.8% (n = 350,000); AID 504332; further: potency means the concentration at half of the fitted maximal effect; nearly all actives have a fitted effect of over 75% in size
# Target sequence (Q96KQ7 913-1193 limits assumed): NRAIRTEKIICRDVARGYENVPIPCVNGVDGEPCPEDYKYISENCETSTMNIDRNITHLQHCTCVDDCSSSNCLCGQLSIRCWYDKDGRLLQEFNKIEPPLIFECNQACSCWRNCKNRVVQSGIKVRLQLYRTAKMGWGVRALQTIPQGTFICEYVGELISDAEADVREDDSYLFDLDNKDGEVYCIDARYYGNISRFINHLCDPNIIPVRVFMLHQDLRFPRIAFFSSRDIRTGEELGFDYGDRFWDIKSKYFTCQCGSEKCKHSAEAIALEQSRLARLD
#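 Compounds were preincubated with 20 nM G9a for 15 min, after which biotinylated H3K9 peptide (500 nM) and SAM (20 uM) started a 2 h room-temperature reaction. Monomethylated product was quantified by antibody-based AlphaScreen chemiluminescence.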
# Tau fluor cs – counter-screen for tau fibril formation inhibitors; tau K18 P301L Alexa594 fluorescence, heparin fibrillization; Potency, µM (series often up to 57.7 µM), without a hit: at the top dose activity change, negative = decrease; actives 0.93% (n = 280,000); further: potency means the concentration at half of the fitted maximal effect; nearly all actives have a fitted effect of over 55% in size
#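 Human tau K18 P301L (15 uM unlabeled, 0.24 uM Alexa 594-labeled) in 100 mM sodium acetate pH 7 with 20 uM heparin, 6 hr at 37 C. ThT 30 uM added, 1 hr ambient; Alexa 594 FP and total fluorescence read at 555/632 nm.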
# FBPA coupling cs – coupling enzyme interference in Giardia aldolase counter-screen; coupling enzyme system counterscreen, AmpLite Red fluorescence; activity change, negative = inhibition, % at 58.2 µM, hits read low; actives 0.67% (n = 290,000); AID 2472; in the data active means activity change below about -30%
#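 Final compound at 57.5 uM, incubated 10 min at RT with coupling enzyme reagent (glyceraldehyde-3-phosphate), then 20 min with substrate and AmpLite Red detection. Fluorescence read at 525/598 nm; tests interference with the coupling assay, not aldolase inhibition.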
# Tau fibril ThT – blocks human tau fibril formation measured by thioflavin T; P10636; recombinant tau K18 P301L (four-repeat tau fragment), heparin-induced fibrillization, ThT fluorescence; Potency, µM (top dose mostly 57.4 µM), inactives show top-dose activity, negative = inhibition, hits mostly inhibitors; actives 2.1% (n = 270,000); AID 1460; further: potency means the concentration at half of the fitted maximal effect; nearly all actives have a fitted effect of over 55% in size
# Target sequence (P10636 561-689 P618L limits assumed): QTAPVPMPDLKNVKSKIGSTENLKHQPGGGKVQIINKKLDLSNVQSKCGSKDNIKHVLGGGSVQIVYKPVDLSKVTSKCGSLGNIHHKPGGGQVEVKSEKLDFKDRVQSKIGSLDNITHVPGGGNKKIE
#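 Heparin-induced fibrillization of the P301L-mutant K18 repeat-domain fragment of human tau was followed by ThT binding in quantitative high-throughput format.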
# Sfp PPTase inh – inhibitors of Bacillus subtilis Sfp phosphopantetheinyl transferase; Q9F4F7; Biochemical Sfp PPTase activity, qHTS; Potency, µM, without a hit: largest response in the series, negative = inhibition, most hits filed as inhibitors; actives 3.5% (n = 310,000); AID 1490;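 further: the enzyme is Sfp with the accession as filed and its product quenches rhodamine fluorescence; potency means the concentration at half of the fitted maximal effect; 0% = enzyme reaction without inhibitor and -100% = no enzyme wells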
#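 Fluorescence-quenching assay with 15 nM Sfp, 5 uM rhodamine-CoA and 12.5 uM BHQ-2-labelled ybbR peptide in pH 7.6 Hepes/MgCl2 buffer. Enzyme was pre-incubated with compound for 15 min at room temperature. Rate was taken from the 30-min fluorescence change (525/598 nm).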
# Tau FP inhib – inhibitors of human tau fibril formation | AID 1468 | K18 P301L tau heparin fibrillization, Alexa594 FP, 6 h | actives 0.39% (n = 280,000) | P10636 | Potency, µM (highest dose often 57.7 µM), for inactives: at the top dose activity, negative = inhibition, actives largely listed as inhibitors; further: potency means the concentration at half of the fitted maximal effect; nearly all actives have a fitted effect of over 55% in size
#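 Steps: dispense K18 P301L tau (15 uM plus 0.24 uM Alexa 594 tracer, final) in pH 7 sodium acetate; add compound; add heparin (20 uM final); incubate 6 hr, 37 C; add ThT (30 uM final); after 1 hr ambient, read FP.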
# Numbers without * were called inactive; ? = inconclusive; . = not tested or not shown; [ ] = remark or other dose. Most compounds without a hit are left out; they make up all but 11% or so of the library. Unless noted, the call rests on the fitted dose curve; in most records, active means well fitted curve in the direction sought with a large enough effect; inconclusive means small, poorly fitted or top-dose-only effect, or another doubt; inactive means no such curve, though single readings can be large; an effect the other way counts as inactive or inconclusive. Unless noted, on the % scale 0 is the no-effect control and ±100 the full control effect.
SMILES,G9a block,Tau fluor cs,FBPA coupling cs,Tau fibril ThT,Sfp PPTase inh,Tau FP inhib
CCN1CCS/C1=C\C=C\C1=[N+](CC)CCS1,3.2µM*,-2%,1,?,4%,1%
COc1ccc(C2CC(=O)c3c(C)nc(N4CCN(Cc5ccccc5)CC4)nc3C2)cc1OC (stereo not given),35µM*,-7%,-1,-15%,-20%,5%
COCCOC(=O)C1=C(C)NC2(O)c3ccccc3C(=O)C12O (stereo not given),-33%[59 µM],-14%,-27,11µM*,89µM*,?
O=S(=O)(NCc1csc(-c2cccnc2)n1)c1ccc(Cl)s1,?,-18%,-9,?,22%,-3%
CS(=O)(=O)c1ncc(Cl)c(C(=O)N2CCN(c3cccc(Cl)c3)CC2)n1,13µM*,-10%,.,?,.,?
CN(C)c1nc(NCc2ccccc2)nc(N/N=C/c2ccc3c(c2)OCO3)n1,50µM*,?,0,?,-9%,8%
Cc1cc(C)cc(N(CCC#N)C(=O)COC(=O)C2CCN(S(=O)(=O)c3ccc(C)c(C)c3)CC2)c1,-44%,.,.,.,.,.
CC(=O)NS(=O)(=O)c1ccc(NC(=S)Nc2ccccc2)cc1,2%,.,1,.,12%,.
CC(=O)NC(CC(=O)OCC(=O)N1CCN(S(=O)(=O)c2ccc(C)cc2C)CC1)c1ccccc1 (stereo not given),6%[12.7 µM],.,.,.,.,.
COc1cc(OC)c(OC)cc1/C=N/n1c(C)nc2ccccc2c1=O,14%,.,1,.,20%,.
COc1ccccc1-c1noc(CCC(=O)Nc2ccccc2Cl)n1,2.8µM*,-13%,-3,-14%,10µM*,1%
Cc1ccc(/C=c2\sc3nc(-c4ccco4)nn3c2=O)o1,18µM*,-29%,1,18µM*,25µM*,?
N/C(=N\OC(=O)c1cc(Br)ccc1Cl)c1ccccn1,56µM*,-7%,0,?,-5%,0%
CCC(CC)C(=O)N1CCc2cc(OC)c(OC)cc2C1COc1ccc(C(=O)OC)cc1 (stereo not given),-5%[59 µM],-8%,.,-11%,.,1%
CSc1ccc(/C=C/C(=O)c2ccc(O)cc2)cc1,?,?,11,?,79µM*,-14%
COc1ccc(-c2ccccc2)cc1NCc1ccc(OC)c(OC)c1,10µM*,?,0,?,?,13%
CS(=O)(=O)N(CC(=O)Nc1ccc(S(=O)(=O)N2CCOCC2)cc1)c1cccc(F)c1,1%[0.501 µM],1%,4,16%,9%,-6%
CCN(CC)S(=O)(=O)c1ccc2nc(NC(=O)c3cccnc3)sc2c1,11%[59 µM],-15%,.,4%,.,0%
Cc1ccc(C(=O)OCC(=O)c2c[nH]c3ccccc23)cc1,-8%[59 µM],-6%,1,1%,13%,4%
COc1ccc(CCNC(=O)CSc2nc3nc(C)c(Cc4ccc(C)cc4)c(C)n3n2)cc1OC,1%[59 µM],-3%,.,0%,.,-1%
COC(=O)CCC(=O)c1oc2ccc(Cl)cc2c1NC(=O)CCCN1C(=O)c2ccccc2C1=O,-16%[0.0925 µM],-19%,1,0%,35µM*,-10%
COc1ccc(-c2cccc(C3C4C=CCCC4(C)C(=O)N3Cc3ccccc3)c2)cc1 (stereo not given),.,.,1,.,?,.
CC1CCc2cc(F)ccc2N1C(=O)c1cc2nc(-c3ccco3)cc(C(F)(F)F)n2n1 (stereo not given),50µM*,-8%,2,-18%,-9%,5%
Cc1c(N=C2NN=C(c3ccc(Cl)cc3)CS2)c(=O)n(-c2ccccc2)n1C,10µM*,-6%,2,?,50µM*,-12%
CCn1c(SCC(=O)Nc2c(C#N)cnn2-c2ccccc2)nnc1-c1cccs1,?,-5%,5,-10%,22%,-4%
SMILES,G9a block,Tau fluor cs,FBPA coupling cs,Tau fibril ThT,Sfp PPTase inh,Tau FP inhib
CN1C(=O)NC(c2ccccc2[N+](=O)[O-])C2=C1CC(C)(C)CC2=O (stereo not given),50µM*,.,-1,.,-23%,.
CCC(C)NCCCOc1c(C)cc(C)cc1Br (stereo not given),8.9µM*,-12%,0,-7%,?,-5%
Cc1ccccc1/C=C/C1=NCCN1,30µM*,-18%,.,-19%,.,-8%
CCOC(=O)N1CCc2c(sc3c2c(=O)n(-c2ccc(Cl)cc2)c(=O)n3CC(C)C)C1,-1%[59 µM],-2%,.,6%,.,-2%
COc1ccc(-c2ccc3c(N)c(C(=O)NCc4ccc(Cl)cc4)sc3n2)cc1,2%[59 µM],?,.,-10%,.,-4%
CC(=O)Oc1ccc(/C=C2/C(=O)N(c3ccccc3)N=C2C)cc1,?,.,2,.,-10%,.
O=C(O)c1cc(-c2ccco2)[nH]n1,?,1%,-10,?,22µM*,-2%
CCc1ccc(CNC(=O)Cn2nc(-c3ccc(Cl)cc3)ccc2=O)cc1,6%[59 µM],?,.,-16%,.,2%
CCOC(=O)N1CCN(S(=O)(=O)c2ccc(C(=O)NNc3nc4cc(C)cc(C)c4s3)cc2)CC1,50µM*,?,3,-15%,-1%,?
CN1CCc2c(sc3c2C(=O)NC(c2ccc(OC(=O)c4ccccc4)cc2)N3)C1 (stereo not given),13µM*,-14%,.,5.6µM*,.,?
OC(c1ccccc1)(c1ccccc1)C1CCN(C(=S)NC2CCCC2)CC1,40µM*,-4%,4,5%,16%,-4%
CC(C)Sc1nc2ccccc2[nH]1,56µM*,14%,-2,9%,21%,6%
CS(=O)(=O)N(CC(=O)N1CCCC1)c1ccccc1Br,6%[0.501 µM],.,1,.,18%,.
CN(C)c1ccc(N/C(N)=N/c2nc(C(F)(F)F)cc(C(F)(F)F)n2)cc1,13µM*,-29%,-10,?,5%,3%
Cc1ccccc1C(=O)NC(CC(C)C)C(=O)N1CCN(c2ccccc2)CC1 (stereo not given),5%,.,1,.,17%,.
Cc1c(S(=O)(=O)N2CCc3ccccc3C2)c(=O)n(C)c(=O)n1C,50µM*,-1%,-1,-5%,16%,1%
Nc1ccc2ncccc2c1,?,-21%,-39*,16µM*,?,?
CC(=O)Nc1ccc(C2=NNC(=Nc3ccc(S(=O)(=O)N4CCOCC4)cc3)SC2)cc1,2.8µM*,16µM*[quencher],-2,4.5µM*,14µM*,?
C=CCn1c(SCc2cc(=O)n3cc(C)ccc3n2)nnc1-c1ccc(F)cc1,-17%[59 µM],9%,2,6%,2%,-2%
Cn1c(=O)[nH]c(=O)c2[nH]c(N(Cc3ccccc3)Cc3ccccc3)nc21,50µM*,-16%,3,?,89µM*,-11%
CCOc1cccc(CNc2ccc(O)cc2)c1OCc1ccccc1Cl,4.5µM*,10µM*[quencher],1,28µM*,-13%,11µM*
CCCCSCCCNC(=O)c1cn(CC)c2ccc(S(=O)(=O)N3CCCCCC3)cc2c1=O,11%[59 µM],-16%,.,-6%,.,-13%
